Shown are actives, neighbours in structure and some others; about 1% of the full set was active somewhere.
TCR act: Activators of T cell receptors: qHTS campaign; primary human leukocytes, anti-CD3, IL-2 HTRF, 48 h; Potency, µM (series often up to 9.22 µM), inactives show top-dose activation of IL-2 secretion, actives largely listed as activators; 330,000 tested, under 10 active; note: % of control where 0% means no effect
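Primary human leukocytes receive a-CD3 beads and test compound and are incubated 48 hr. Secreted IL-2 is then assayed by HTRF, measuring 665nm acceptor emission after 320nm excitation of the europium donor.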
TRb SRC2 PPI: qHTS for Inhibitors of the Interaction of Thyroid Hormone Receptor and Steroid Receptor Coregulator 2; Thyroid hormone receptor beta (Homo sapiens), P10828; TRbeta-SRC2 peptide binding, fluorescence polarization; receptor liganded with 1 µM T3; Potency, µM (doses to about 106 µM), without a hit: at the highest dose activity change, negative = inhibition, usual class: inhibitors; 0.065% of 280,000 active; AID 1469, 2008;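 note: potency is the fitted concentration of half-maximal effect; plate controls were bound peptide for no effect and peptide without receptor for full effect; nearly all actives have a fitted effect of over 50% in size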
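TRb LBD 0.6 uM + Texas Red SRC2 peptide 20 nM, 1 uM T3, Tris buffer w/ 5% DMSO; compound pinned, 5 h RT; FP read ex 555/em 632; normalized to unbound and bound controls.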
TR SRC2 fluor cs: Total Fluorescence Counterscreen for Inhibitors of the Interaction of Thyroid Hormone Receptor and Steroid Receptor Coregulator 2. TRb/SRC2 Texas Red total fluorescence interference. Potency, µM (titrated, usually from 106 µM), for the others: at the top dose fluorescence change, negative = quenching. 0.29% of 280,000 active; active = well fitted curve in either direction with a large enough effect; inconclusive = small, poorly fitted or top-dose-only effect; note: potency is the fitted concentration of half-maximal effect; % is set by controls: 0 for no effect and ±100 for the full control effect
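Human TRb ligand-binding domain at 0.6 uM with 20 nM Texas Red SRC2 peptide in Tris buffer containing 1 uM T3 and 5% DMSO, incubated with compound 5 h at ambient temperature. Total fluorescence (555/632 nm) calculated as parallel + 2 × perpendicular.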
TSHR antag: Antagonists of the Thyroid Stimulating Hormone Receptor: HTS campaign; Thyrotropin receptor (Homo sapiens), P16473; TSHR-expressing cells, TSH-stimulated cAMP HTRF, 2 h; active compounds read low; activity change, negative = inhibition, % at 11.5 µM; 0.2% of 330,000 active;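 active = activity change below a set negative limit, meaning inhibition stronger than a set level, cut at about -70% in these data; inconclusive = activity change between two set negative limits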; note: % is set by controls: 0 for no effect and ±100 for the full control effect
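Cell-based HTRF cAMP assay; TSHR cells + compound, TSH EC80 (4nM final), 2 h, 37 deg C. Lysis with anti-cAMP cryptate and cAMP-d2, 30 min RT, read 665/620 nm.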
NPSR antagonist: qHTS Assay for Antagonists of the Neuropeptide S Receptor: cAMP Signal Transduction | CHO-NPSR cells, cAMP TR-FRET, antagonist mode | Potency, µM (highest dose often 38.3 µM), without a hit: at the top dose activity change, negative = inhibition, most hits filed as inhibitors | 1% of 220,000 active; note: potency is the fitted concentration of half-maximal effect; % is set by controls: 0 for no effect and ±100 for the full control effect; nearly all actives have a fitted effect of over 50% in size
Target sequence (Q6W5P4 whole entry, looked up): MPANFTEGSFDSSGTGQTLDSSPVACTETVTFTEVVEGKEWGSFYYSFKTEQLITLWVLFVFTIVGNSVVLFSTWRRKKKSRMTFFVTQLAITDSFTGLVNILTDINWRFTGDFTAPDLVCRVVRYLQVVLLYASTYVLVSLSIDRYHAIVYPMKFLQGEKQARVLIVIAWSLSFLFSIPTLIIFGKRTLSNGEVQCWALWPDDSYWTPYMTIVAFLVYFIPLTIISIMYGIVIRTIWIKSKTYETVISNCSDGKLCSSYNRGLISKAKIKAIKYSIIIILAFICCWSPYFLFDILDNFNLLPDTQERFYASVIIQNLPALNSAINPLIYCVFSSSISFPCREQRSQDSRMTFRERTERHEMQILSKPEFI
Coupling enz: qHTS Assay for Inhibitors of Fructose-1,6-bisphosphate Aldolase from Giardia Lamblia: Coupling assay counterscreen; coupling enzyme system counterscreen, AmpLite Red fluorescence; AID 2472, 2010; 0.67% of 290,000 active; activity change, negative = inhibition, % at 58.2 µM, hits read low; in the data active = activity change below about -30%; note: % is set by controls: 0 for no effect and ±100 for the full control effect
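Fluorescence at 525 nm excitation and 598 nm emission measured inhibition of the coupled detection system without aldolase. Compounds (at 57.5 uM final) were preincubated 10 min at room temperature with coupling enzyme reagent before a 20 min substrate/AmpLite Red step.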
* hit, by the source's call; ? = inconclusive; . = not tested or not shown; [ ] = another dose, or the depositor's remark. Unless noted, calls come from the whole dose curve; as a rule, active = well fitted curve in the direction sought with a large enough effect; inconclusive = small, poorly fitted or top-dose-only effect, or another doubt; inactive = no such curve, though single readings can be large; an effect the other way counts as inactive or inconclusive.

SMILES | TCR act | TRb SRC2 PPI | TR SRC2 fluor cs | TSHR antag | NPSR antagonist | Coupling enz
CCN1C=C(Cc2ccc(OC)cc2)C2=C(C1)C(c1ccc(OC)cc1)C(C#N)=C(N)O2 (configuration not stated) | -10.1% | ? | 50.1µM*[fluorescent] | -1.9 | -19.4%[46.1 µM] | -0.3
CC1=C(c2ccc(Cl)cc2)S(=O)(=O)N=C1N1CCC(C(=O)NCCc2ccco2)CC1 | . | 1.8% | -4.5% | . | . | .
O=C(N=C1SC2CS(=O)(=O)CC2N1c1ccc(F)cc1)C1CC1 (configuration not stated) | 4.8% | . | . | -109.2* | . | 2.5
COC1=C(Nc2ccc(O)cc2)C(=O)c2ccccc2C1=O | -3.1%[46.1 µM] | 35.5µM* | ? | -5.3 | -32.7% | -32.5*
CC1N(C)c2cc(NC(=O)c3ccco3)ccc2C1(C)C (configuration not stated) | 0.9% | ? | 44.7µM*[fluorescent] | -10.4 | -15.9%[46.1 µM] | -17.5
CCCC(=O)Nc1cc(OC)c(NC(=O)NC2CCCCC2)cc1OC | -8.7% | -3.1% | -4.7% | 1.1 | -12.9%[46.1 µM] | -45.3*
COC(=O)c1c(NC(=O)Nc2ccc(Cl)cc2)sc(C)c1C | -7.6% | -0.7% | 0.7% | -10.0 | 10µM* | -0.7
Cc1[nH][nH]c(=O)c1C(c1ccc(-c2ccccc2C(=O)O)o1)c1c(C)[nH][nH]c1=O | 3.4% | ? | -2.3% | 5.6 | -1.3% | -47.3*
CCn1c(=S)sc2c(=O)n(CC(=O)Nc3ccccc3OC)c(C)nc21 | -1.1% | . | . | -134.1* | . | -1.1
Cc1ccc(C)c(N2CCN(S(=O)(=O)c3ccc4c(c3)CC(C)N4C(=O)C3CC3)CC2)c1 (configuration not stated) | 3.7% | . | . | -76.9* | . | -5.9
CCOC(=O)c1c(NC(=O)c2nc(S(C)(=O)=O)ncc2Cl)sc(C(C)=O)c1C | . | -5.2% | 4.8% | . | . | .
O=c1[nH]c2c(s1)C(c1ccco1)C1C3CCC(C3)C1S2 (configuration not stated) | -0.8% | -6.9% | 2.8% | 8.9 | -7.7%[46.1 µM] | -44.1*
CCc1ccc(NC(=O)CC2C(=O)NCCN2C(=O)c2ccccc2OC)cc1 (configuration not stated) | -0.5% | -13.0% | 8.91µM*[quencher] | -6.1 | . | 2.9
c1ccc2cc3ccccc3cc2c1 | . | -1.8%[201 µM] | -5.4%[201 µM] | . | . | .
CCc1ccc(NC(=O)c2cnn(-c3c(C)cccc3C)c2C2CCNCC2)cc1 | . | -4.3% | 3.4% | . | . | .
CN(C)CC/C=C1/c2ccccc2Sc2c(O)cc(Cl)cc21 | -2.9%[46.1 µM] | -16.0% | 2.6% | 27.1 | -9.5%[46.1 µM] | -30.8*
CC1(C)Cc2ccccc2C(Nn2cnnc2)=N1 | -2.7% | 4.9% | 0.8% | -4.5 | 2.0%[46.1 µM] | 0.6
Cn1c(=S)[nH]c2c(c1=O)C(C)(C)Cc1ccccc1-2 | -12.0% | -6.8% | -3.1% | 12.2 | 6.31µM* | 5.2
CCOc1ccc(NC2SC(=O)N(Cc3ccccc3)C2=O)cc1 (configuration not stated) | . | -5.9% | ? | . | . | .
CCCNC1=C(N(C(C)=O)c2cccc(F)c2)C(=O)c2ccccc2C1=O | -2.3%[46.1 µM] | -5.2% | 1.5% | 17.6 | 5.7% | -48.8*
O=C(NN1C(=O)/C(=C/c2ccc(O)c([N+](=O)[O-])c2)SC1=S)c1ccccc1Cl | -11.3% | 6.4% | -5.8% | -32.2 | 6.31µM* | 6.7
CCCN(CCC(=O)Nc1ccccc1F)CC1CC1 | 0.3% | -3.3% | -0.8% | 5.2 | -10.1%[46.1 µM] | 0.7
CCCN(CCC)c1nn2c(=O)c(C(=O)NCc3cccc(OC)c3)cnc2s1 | . | -3.9% | -14.9% | . | . | .
CCn1c(CSc2nnc(-c3cccnc3)n2-c2ccccc2C)nc2cc(C(=O)O)ccc21 | . | 11.2µM* | 39.8µM*[fluorescent] | 3.4 | -23.4%[46.1 µM] | -9.8
O=C(O)c1ccc2cccnc2n1 | 4.5% | -2.3% | 0.0% | 7.8 | 7.2% | -39.3*
SMILES | TCR act | TRb SRC2 PPI | TR SRC2 fluor cs | TSHR antag | NPSR antagonist | Coupling enz
CCOC(=O)c1cccc(NC(=O)CSc2ncc3c(n2)-c2ccc(Cl)cc2N(Cc2ccccc2)S3(=O)=O)c1 | . | 1.9% | 0.0% | . | . | .
CCCN1C(=O)/C(=C/c2ccc(C)o2)NC1=S | . | -0.1% | -3.5% | -9.8 | -17.6% | -32.8*
COc1ccc(-c2c(C#N)c(SCC(=O)Nc3ccccc3C)nc(C)c2C(=O)Nc2ccccc2)cc1OC | . | -6.2% | ? | . | . | .
CC(c1ccccc1)N1CCn2c(nc3cc(NC(=O)c4cccs4)ccc32)C1 (configuration not stated) | 2.1% | -10.7% | 1.4% | -10.0 | -5.8%[46.1 µM] | -2.9
Cc1nn(-c2ccccn2)c(N)c1N=O | 1.7% | 0.6% | -0.4% | -5.0 | -57.6% | 0.1
COc1ccc(OC)c(NC(=O)NC2CCCCCCC2)c1 | -3.6% | . | . | -5.0 | . | .
CCOC(=O)c1cc([N+](=O)[O-])c([N+](=O)[O-])cc1NC(C)=O | 9.1% | -1.9% | -1.8% | 1.1 | 10µM* | -3.5
Cc1ccc(CN(Cc2ccco2)C(=O)COc2ccc(Cl)cc2Cl)cc1 | . | ? | 0.0316µM*[quencher] | . | . | .
CCOC(=O)C1=C(c2ccccc2)O/C(=C(\C(=O)OC)C(F)(F)F)S1 | 14.1% | -4.0% | -3.5% | 5.1 | -16.7%[46.1 µM] | -5.4
CCn1c(CSc2nnc(-c3ccncc3)n2CCOC)nc2cc(C(=O)O)ccc21 | -5.3% | 12.6µM* | 50.1µM*[fluorescent] | -0.3 | 5.9% | -1.6
CCN(CC)C(=O)c1ccc2c(c1[N+](=O)[O-])C(=O)c1ccccc1C2=O | 4.0%[46.1 µM] | -7.1% | -2.2% | 7.2 | 5.7%[46.1 µM] | -41.9*
O=C(NCc1cccs1)C1CCN(C(=O)N2CCOc3ccc(Cl)cc32)CC1 | . | -7.5% | 4.1% | . | . | .
CC(C)(C)c1n[nH]c(=O)n(N)c1=O | . | -3.7%[201 µM] | 2.0%[201 µM] | . | . | .
O=C(Nc1cccc(F)c1)N1CC[C@@]2(CCCN(C(=O)c3cc(C(F)(F)F)cc(C(F)(F)F)c3)C2)C1 | . | . | . | . | . | 0.2
CCc1ccc(CNC(=O)CSc2cc(=O)n(C)c3ccc(Cl)cc23)cc1 | . | -4.5% | -5.5% | . | . | .
CCOC(=O)c1c(CSc2ccccc2)n(C)c2cc(Br)c(O)c(CN(C)C)c12 | -3.7% | 7.1% | 1.3% | -11.4 | 32.3%[7.67 µM] | -3.5
CCOc1ccccc1N1CCN(C(=O)CCCN2C(=O)c3cccc4cccc(c34)C2=O)CC1 | 2.0%[46.1 µM] | 1.3% | -2.9% | -81.0* | ? | -1.2
COCCCNC(=O)C1CCN(C(=O)c2cc3sccc3n2Cc2ccc(Cl)cc2)CC1 | . | -0.7% | ? | . | . | .
Cc1ccc(CCNC(=O)c2ccc(CSCc3ccccc3C)o2)cc1 | . | 3.5% | 0.1% | . | . | .
CC(=O)Oc1cc(-c2coc3cc(OC(C)=O)c(OC(C)=O)c(OC(C)=O)c3c2=O)cc(OC(C)=O)c1OC(C)=O | . | -1.2% | -6.8% | . | . | -51.2*
